# Measurements: ChEMBL document CHEMBL3988442, “University of Dundee, Small-Polar-MMV Screening Library” (2021)
# Out of some 48,000 compounds screened, about 13,000 (27%) showed an effect of 50% or more. The list shows a part of the results.
# Test system: Wolbachia pipientis
# Test: Anti-Wolbachia Cell-Based Screen
# Format: functional
# Set-up: scale not given: in the data most compounds retested in dose-response had high values
# Settings: 5 µM
row,Compound,Percent Effect
1,CCc1nnc(CN2CCN(C(=O)c3ccccn3)CC2)o1,-6.012%
2,CCC(=O)N(CC)CCc1nccs1,-20.38%
3,Cc1cc(N2CCC(C(=O)N(C)C)CC2)nc(-c2ccncc2)n1,121.6%
4,CC(C)(CNC(=O)CCOc1cccc(F)c1)C(N)=O,-11.69%
5,NC(=O)C1CCN(C(=O)c2ccccc2OCc2ccccc2Cl)CC1,5.008%
6,CCC(C)c1ccc(NC(=O)C2CCN(C(=O)COC)CC2)cc1 (stereo unspecified),-13.47%
7,Cc1ncc(-c2ccnc(N3CCCCC3)n2)c(=O)[nH]1,2.763%
8,Cc1cnc(N)nc1NCCSCc1[nH]cnc1C,-14.55%
9,O=C1CCC2(CCCN(C(=O)c3cnccn3)CC2)N1 (stereo unspecified),-28.51%
10,Cc1ccn2c(=O)cc(CSCC(=O)Nc3nnc(C(C)C)s3)nc2c1,111%
11,Cc1noc([C@H]2C[C@H]3OCC[C@H]3N(Cc3cccs3)C2)n1.O=C(O)C(F)(F)F,-3.779%
12,COc1ccc2c(C)nc(N3CCN([C@H]4CCCC[C@@H]4O)CC3)nc2c1,-5.01%
13,CCO[C@@H]1CC[C@H]2[C@H]1OCCN2C(=O)C1CCOCC1,0.9043%
14,Cn1c2c(c(=O)n1C)CN(S(=O)(=O)c1cccs1)CCC2,-5.821%
15,COCCCNC(=O)Nc1ccc(F)c(C(N)=O)c1,133.6%
16,Cc1cc(C)n(C2CCCN(C(=O)C3=NN(C)C(=O)CC3)C2)n1 (stereo unspecified),-1.412%
17,CC1CCN(C(=O)c2cnc3cc(C(=O)N(C)C)n(C)c3c2)CC1,124.9%
18,CCN(CC)c1ncc(Cl)c(C(=O)NC2CCc3nccn3C2)n1 (stereo unspecified),-2.888%
19,COc1ncccc1CNC1CCc2c(ccc(=O)n2CC2CC2)C1.O=C(O)C(F)(F)F.O=C(O)C(F)(F)F (stereo unspecified),98.83%
20,Cc1nc2c(c(NCCc3nccs3)n1)CCN(CC1CC1)CC2,100.8%
21,CCC1CN(C(=O)c2ccc(=O)[nH]c2)CCC(=O)N1Cc1ccccc1 (stereo unspecified),-17.04%
22,CC(=O)N1CCC(CN2CCN(Cc3nccn3C)C(C)C2)CC1 (stereo unspecified),-3.409%

row,Compound,Percent Effect
1,OC(CN1CCN(c2ncccn2)CC1)c1cccc(F)c1 (stereo unspecified),-12.81%
2,CC(C)CSCCN1CCCN(S(C)(=O)=O)CC1,87.23%
3,Cc1ccc(C(=O)N2CCC3(CCN3Cc3ccc(F)cc3)C2)cn1.O=C(O)C(F)(F)F (stereo unspecified),111.6%
4,CCCN1CCC(c2nc3ccc(-c4cccc(OC)c4)cn3n2)CC1.O=C(O)C(F)(F)F,95.04%
5,CC(C)=CCN1CCN(C(C)c2cccnc2)CC1 (stereo unspecified),2.838%
6,Cc1c[nH]c(CN(C)C(=O)CCn2cnc3ccccc32)n1,-8.611%
7,COCC(C)N(C)C(=O)NC1CCN(S(C)(=O)=O)CC1 (stereo unspecified),2.159%
8,CC(C)(C)NC(=O)C[C@@H]1CCNC[C@@H]1Cc1cc(C(C)(C)C)on1,-4.858%
9,O=C(c1ccsc1)N1C[C@@H]2CCN(C(=O)c3cscn3)[C@@H]2C1,98.94%
10,O=C1CC(N(C(=O)Cc2csc(-c3ccccc3)n2)C2CC2)C(=O)N1 (stereo unspecified),1.029%
11,CC(C)CN(CC(=O)O)C(=O)c1ccc(F)cc1,116.8%
12,CC(C)(C)OC(=O)N1CCCc2ccc(NCc3cc[nH]c3)cc21,-2.534%
13,COc1ccc(NC(=O)N2CCOCC(CN(C)C)C2)c(C)c1 (stereo unspecified),-4.922%
14,Cc1ccc(Oc2ncccc2CNC2CCSCC2)cn1,-8.046%
15,CCN1CCN(S(=O)(=O)c2cnc(NC(C)=O)s2)CC1,-4.735%
16,CC(C)(C)S(=O)(=O)c1ccc(N2CCN(c3ccccn3)CC2)nn1,14.84%
17,CN(Cc1nc(C(C)(C)C)no1)C1CCS(=O)(=O)C1 (stereo unspecified),-19.08%
18,CC(=O)N1CCC2(CCCN(Cc3ccc(Cl)c(C(F)(F)F)c3)C2)C1 (stereo unspecified),5.734%
19,Cc1ccccc1C(C)NC(=O)Cc1c(C)nc2cc(=O)[nH]n2c1C (stereo unspecified),-0.7333%
20,CC(Cn1cccn1)NC(=O)NCCCN1CCc2ccccc21 (stereo unspecified),-6.742%
21,CC(=O)N[C@H](C)c1c(-c2ccc(Cl)cc2)noc1C(=O)O,-1.378%
22,CN(C)CCNC(=O)c1ccc2ccc(N(C)CC3CC3)n2c1,115.7%

row,Compound,Percent Effect
1,Cc1cnc(N2C[C@@H]3CCN(CC(=O)N(C)C)C(=O)[C@H]3C2)nc1.O=C(O)C(F)(F)F,-29.89%
2,Cc1ccc(CSc2ncc(Br)c(C(=O)O)n2)cc1,104.9%
3,COc1ccccc1C(O)CNC(=O)Nc1ncccc1C (stereo unspecified),0.5949%
4,CC(c1nc(C2CC2)no1)N1CCN(Cc2nnc(C3CC3)o2)CC1 (stereo unspecified),142.3%
5,CCc1ccc2nc(C)cc(C(=O)N[C@@H]3CNC[C@H]3O)c2c1,-12.87%
6,CN(C)c1ccc(NC(=O)N2CCCCC2c2ncc[nH]2)cn1 (stereo unspecified),3.844%
7,CCc1ccc(C(=O)N2CCC(O)(CN3CCOCC3)C(C)(C)C2)[nH]1 (stereo unspecified),-6.859%
8,CCC[C@H]1CN(CCCO)C[C@@H]1NC(=O)Cn1cc(C)cn1,-8.445%
9,O=C(Cc1ccccn1)N1CCc2nc(-c3cnccn3)nc(O)c2C1,-13.11%
10,COc1ncc(C)cc1NC(=O)CCc1ccccn1,-10.54%
11,COCc1nc(NC(C)c2c(C)n[nH]c2C)c2cnn(C)c2n1 (stereo unspecified),8.424%
12,Cc1noc(C)c1C(=O)NCCN1CCN(S(C)(=O)=O)CC1,1.414%
13,Cc1nc2c(c(N3CC=CC3)n1)CCN(c1ncccc1C(N)=O)CC2,-4.106%
14,CNC(=O)NC(=O)C(C)N1CCC(c2c[nH]c3ccc(OC)cc23)CC1 (stereo unspecified),1.858%
15,COc1ccc2nc3n(c2c1)[C@@H](CNC(=O)c1cncnc1)COC3,-25.15%
16,COC(=O)CCN(CC1CCOC1)C1CC1 (stereo unspecified),-6.747%
17,CCn1cnnc1CN(C)C(=O)C1CCC(=O)N(CC2CCCCC2)C1 (stereo unspecified),6.192%
18,Cc1oc(C(=O)O)cc1S(=O)(=O)Nc1c(F)cccc1-n1cccn1,-6.217%
19,CSCCc1nc(C(C)C)nn1-c1ccncc1C,-5.681%
20,O=C(NCC1CC1)c1cc2c(s1)CCN2C(=O)c1cccnc1,93.16%
21,CN(C)[C@@H]1CN(Cc2ccoc2)C[C@@H]2CCCO[C@@H]21.O=C(O)C(F)(F)F.O=C(O)C(F)(F)F,-4.757%
22,O=c1cc(-c2ccc(F)cc2)nc2n1CCCCC2,114%
